Sampled rows, rich in hits. Any-hit rate of the full collection: about 0.43%.
GAA inhib: qHTS Assay for Inhibitors of Human alpha-Glucosidase as a Potential Chaperone Treatment of Pompe Disease. purified human GAA, 4-MU-alpha-glucoside fluorescence. Potency, µM (highest dose often 76.9 µM), without a hit: at the highest dose activity change, negative = inhibition, usual class: inhibitors. actives 0.005% (n = 200,000). AID 1466, 2008;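 further: potency means the concentration at half of the fitted maximal effect; plate controls were uninhibited enzyme wells for no effect and no-enzyme background for full effect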
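Enzyme (4 nM final) mixed with compound (up to 77 uM), then 4-MU-alpha-D-pyranoside (400 uM final) added; 20 min at room temperature, pH 5.0. Reaction stopped at pH 10, fluorescence read, AC50 derived by Hill fit.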
GLA inh pH 4.5: qHTS Assay for Inhibitors of Human alpha-Galactosidase at pH 4.5; 230,000 tested, under 10 active; purified enzyme, 4-MU-alpha-Gal fluorescence, pH 4.5; activity change, negative = inhibition, % at 105 µM;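 further: 0% = full activity with enzyme and -100% = basal without enzyme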
Target sequence (P06280 whole entry, looked up): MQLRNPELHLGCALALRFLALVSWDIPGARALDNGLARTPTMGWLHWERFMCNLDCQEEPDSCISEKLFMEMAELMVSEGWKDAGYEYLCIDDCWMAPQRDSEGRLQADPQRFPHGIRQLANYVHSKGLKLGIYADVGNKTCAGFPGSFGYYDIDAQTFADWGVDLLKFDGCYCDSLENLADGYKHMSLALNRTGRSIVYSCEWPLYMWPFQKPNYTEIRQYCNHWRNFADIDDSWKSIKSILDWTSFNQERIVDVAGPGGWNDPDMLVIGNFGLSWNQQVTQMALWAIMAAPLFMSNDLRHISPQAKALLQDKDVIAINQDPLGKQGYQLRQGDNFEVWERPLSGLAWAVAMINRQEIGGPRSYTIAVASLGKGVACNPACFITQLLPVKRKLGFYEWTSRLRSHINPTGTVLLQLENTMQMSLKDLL
N370S GC mod: qHTS Assay for Inhibitors and Activators of N370S glucocerebrosidase as a Potential Chaperone Treatment of Gaucher Disease; N370S GC spleen homogenate, 4MU-glucoside fluorescence; Lysosomal acid glucosylceramidase (Homo sapiens), P04062; actives 0.092% (n = 330,000); Potency, µM (top dose mostly 59.4 µM), without a hit: at the highest dose activity change, negative = inhibition, hits mostly inhibitors;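 further: potency means the concentration at half of the fitted maximal effect; 0% = full enzyme activity and -100% = no enzyme basal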
GAA glycogen mod: qHTS Assay for Inhibitors and Activators of Human alpha-Glucosidase Cleavage of Glycogen. recombinant GAA, glycogen substrate, Amplex Red glucose oxidase fluorescence. actives 0.38% (n = 300,000). AID 2100, 2009. Lysosomal alpha-glucosidase (Homo sapiens), P10253. Potency, µM (series often up to 76.4 µM), for the others: at the top dose activity change, negative = inhibition, most hits filed as inhibitors;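 further: potency means the concentration at half of the fitted maximal effect; 0% = full enzyme reaction and -100% = no-enzyme basal signal; the screen sought inhibitors and activators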
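Natural-substrate format: glycogen cleavage by 4 nM human enzyme, glucose read by Amplex Red coupling (Ex 573, Em 610 nm). Normalized to enzyme and no-enzyme controls.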
aGal spleen mod: qHTS Assay for Inhibitors and Activators of Human alpha-Galactosidase From Spleen Homogenate; Alpha-galactosidase A (Homo sapiens), P06280; human spleen homogenate, 4MU-alpha-Gal fluorescence, 40 min; Potency, µM (doses to about 80 µM), for inactives: at the top dose activity change, negative = inhibition, actives largely listed as inhibitors; actives 0.008% (n = 240,000); AID 2107, 2009;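 further: potency means the concentration at half of the fitted maximal effect; 0% = enzyme with vehicle and -100% = no enzyme basal signal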
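qHTS titration in buffer at pH 5.0. Alpha-galactosidase activity in spleen homogenate was measured via 4-methylumbelliferone release from 1 mM fluorogenic substrate after 40 min at 37C and a pH 10 stop. AC50 came from Hill fits of control-normalized data.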
GAA spleen mod: qHTS Assay for Inhibitors and Activators of Human alpha-Glucosidase From Spleen Homogenate; AID 2112, 2009; Lysosomal alpha-glucosidase (Homo sapiens), P10253; Potency, µM (series often up to 79.9 µM), without a hit: at the highest dose activity change, negative = inhibition, actives largely listed as inhibitors; actives 0.006% (n = 240,000); human spleen homogenate, 4-MU-alpha-glucoside fluorescence;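 further: potency means the concentration at half of the fitted maximal effect; 0% = enzyme with vehicle and -100% = no enzyme basal signal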
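AC50 values come from Hill-equation fits of concentration-response data, normalized to no-enzyme and full-activity controls. Enzyme source: 1 ug human spleen homogenate; 1 mM fluorogenic 4-MU glucoside, pH 5.0 citrate buffer, 37 C, 40 min.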
Numbers without * were called inactive; ? = inconclusive; nt = no result shown; ! = repeats disagree; [ ] = another dose, or the depositor's remark. The call rests on the fitted dose curve; in most records, active means well fitted curve in the direction sought with a large enough effect; inconclusive means small, poorly fitted or top-dose-only effect, or another doubt; inactive means no such curve, though single readings can be large; an effect the other way counts as inactive or inconclusive.

SMILES	GAA inhib	GLA inh pH 4.5	N370S GC mod	GAA glycogen mod	aGal spleen mod	GAA spleen mod
FC(F)(F)c1cccc(NC(=S)NNC(=S)Nc2cccc(C(F)(F)F)c2)c1	-10%	-22	-14%	8.9µM*	1%	2%
CCN(CC)c1ccc(/C=N/Nc2cccc(C)c2)c(O)c1	1%	2	-2%	-27%	-3%	-9%
CCOc1ccc(NC(=S)N(CCCN2CCOCC2)Cc2cn(C)c3ccccc23)cc1	-4%	-4	5%	-16%	-7%	-1%
Cc1cccc(C)c1NC(=O)CSCC(=O)c1ccc(O)c(O)c1	-20%	-2	2%	11µM*	-4%	-10%
O=C1CC(Nc2ccc(N3CCOCC3)cc2)C(=O)N1c1cccc(C(F)(F)F)c1 (centres undefined)	-2%	2	-5%	25µM*	4%	-1%
COc1cc(/C=N/NC(=O)NC2CCCCC2)cc(OC)c1O	nt	-10	7%	-9%	-4%	-1%
COc1cccc(/C=N/c2oc(-c3ccccc3)cc2C#N)c1O	-4%	-11	-16%	28µM*	2%	-8%
Cc1cc(C)c2c(=O)n(-c3ccccc3)[nH]c2n1	-3%	8	-16%	-25%	-6%	-6%
CC(=O)Oc1cc2oc(=O)cc(C)c2cc1OC(C)=O	?	?	?	7.9µM*	?	?
O=C1C=CC2=C3c4cc(O)c(O)cc4C[C@@]3(O)COC2=C1	nt	2	-8%	nt	3%	5%
CCNc1nc(NCC)nc(N(C)N)n1	-2%	6	4%	35µM*	8%	1%
Cc1cccc2nc(-c3ccco3)c(Nc3ccc4c(c3)OCO4)n12	-3%	3	-7%	?	7%	4%
COC(=O)c1c(C)sc(-c2c(-c3ccc4c(c3)OCCO4)[nH]c3c2c(=O)n(C)c(=O)n3C)c1O	nt	nt	nt	0%[76.3 µM]	nt	nt
Nc1ccc(Nc2ccccc2)c(S(=O)(=O)O)c1	-3%	5	5%	14µM*	-16%	-15%
CCOC(=O)c1c(OCC)[nH]c2c1cc(O)c1ccccc12	-2%	2	?	25µM*	6%	5%
O=C1CC(Nc2ccc(N3CCOCC3)cc2)C(=O)N1C1CCCCC1 (centres undefined)	0%	1	-4%	13µM*	9%	-1%
COc1cc(/C=C2/NC(=O)N(Cc3ccccc3F)C2=O)ccc1Oc1ccc([N+](=O)[O-])cn1	0%	-13	0%	-2%	-2%	-2%
CC(C)c1ccc(Nc2ncnc3c2nc2n3CCCC2)cc1	nt	nt	nt	16%[76.3 µM]	nt	nt
O=C(Nc1ccc(OCC(=O)N2CCN(S(=O)(=O)c3ccccc3)CC2)cc1)c1ccco1	28µM*	-4	nt	-24%	-9%	?
Cc1ccc(Nc2ccc(N)cc2S(=O)(=O)O)cc1	-7%	-8	-1%	?	6%	-3%
COc1cc(OC)c(NC(=O)Nc2cc(C)on2)cc1Cl	nt	nt	-4%	nt	-5%	4%
Cc1ccc(Cl)cc1N1CCN(C(=O)c2cc(S(=O)(=O)N3CCCC3)cn2C)CC1	nt	nt	nt	-10%[76.3 µM]	nt	nt
CCOc1ccc(N(CC(=O)NCCc2ccc(Cl)cc2)S(=O)(=O)c2c(C)[nH]c(=O)[nH]c2=O)cc1	1%	-3	10µM*	6%	5%	5%
Nc1cc(Cl)c(N)cc1Cl	-7%	9	2%	28µM*	-1%	2%
COc1ccc(C(=O)Nc2nc3n(n2)C(c2ccc(Cl)cc2)C=C(c2ccccc2)N3)cc1OC (centres undefined)	nt	nt	nt	10%[76.3 µM]	nt	nt
CN(C)c1ccc(-c2nc3ccccn3c2Nc2ccc3c(c2)OCCO3)cc1	nt	nt	nt	18µM*	nt	nt
N#CC1=C(SCC(=O)NC2CC2)NC(=O)C(C#N)C12CCCCC2 (centres undefined)	0%	11	-2%	25µM*	-13%	-6%

From PubChem
